Screening data (PubChem)
TCR act – Activators of T cell receptors: qHTS campaign; Potency, µM (titrated, usually from 9.22 µM), inactives show at the highest dose activation of IL-2 secretion, most hits filed as activators; primary human leukocytes, anti-CD3, IL-2 HTRF, 48 h; 330,000 tested, under 10 active; note: % of control where 0% means no effect
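IL-2 release read by HTRF sandwich (Eu cryptate donor, d2 acceptor, 665 nm emission) after 48 hr exposure of primary human leukocytes to compound together with anti-CD3 beads in the absence of co-stimulatory signals.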
FEN1 inh – qHTS Assay for the Inhibitors of Human Flap endonuclease 1 (FEN1); P39748; Recombinant FEN1 flap cleavage, fluorescence, 15 min; Potency, µM (series often up to 114 µM), inactives show top-dose activity change, negative = inhibition, hits mostly inhibitors; 390,000 compounds, 0.35% hits; note: potency is the fitted concentration of half-maximal effect; % is set by controls: 0 for no effect and ±100 for the full control effect; nearly all actives have a fitted effect of over 65% in size
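Quantitative HTS format: each compound was titrated, incubated with 10 nM nuclease for 15 min at room temperature, then challenged with flap substrate at 50 nM final. Signal change over 15 min gave concentration–effect curves.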
VDR inhibitor – Inhibitors of the vitamin D receptor (VDR): qHTS; AID 504847, 2011; Potency, µM, for the others: max response, negative = inhibition, most hits filed as inhibitors; 400,000 compounds, 0.93% hits; Vitamin D3 receptor (Homo sapiens), P11473; VDR-SRC2-3 peptide fluorescence polarization, 2 h; note: potency is the fitted concentration of half-maximal effect; % is set by controls: 0 for no effect and ±100 for the full control effect
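After 23 nl compound addition and a short centrifugation, plates sat for 2 hours at ambient temperature; polarization of fluorescence then indicated loss of VDR binding to peptide SRC2-3.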
PLK1 PBD block – qHTS for Inhibitors of PLK1-PDB (polo-like kinase 1 - polo-box domain): Primary Screen | Potency, µM, without a hit: max response, negative = inhibition, actives largely listed as inhibitors | Serine/threonine-protein kinase PLK1 (Homo sapiens), P53350 | Plk1 PBD binding of FITC phosphopeptide, fluorescence polarization | 360,000 compounds, 2.8% hits; note: potency is the fitted concentration of half-maximal effect; series mostly up to about 57 µM; % is set by controls: 0 for no effect and ±100 for the full control effect; nearly all actives have a fitted effect of over 65% in size
Target sequence (P53350 whole entry, looked up, the tested form may be a part): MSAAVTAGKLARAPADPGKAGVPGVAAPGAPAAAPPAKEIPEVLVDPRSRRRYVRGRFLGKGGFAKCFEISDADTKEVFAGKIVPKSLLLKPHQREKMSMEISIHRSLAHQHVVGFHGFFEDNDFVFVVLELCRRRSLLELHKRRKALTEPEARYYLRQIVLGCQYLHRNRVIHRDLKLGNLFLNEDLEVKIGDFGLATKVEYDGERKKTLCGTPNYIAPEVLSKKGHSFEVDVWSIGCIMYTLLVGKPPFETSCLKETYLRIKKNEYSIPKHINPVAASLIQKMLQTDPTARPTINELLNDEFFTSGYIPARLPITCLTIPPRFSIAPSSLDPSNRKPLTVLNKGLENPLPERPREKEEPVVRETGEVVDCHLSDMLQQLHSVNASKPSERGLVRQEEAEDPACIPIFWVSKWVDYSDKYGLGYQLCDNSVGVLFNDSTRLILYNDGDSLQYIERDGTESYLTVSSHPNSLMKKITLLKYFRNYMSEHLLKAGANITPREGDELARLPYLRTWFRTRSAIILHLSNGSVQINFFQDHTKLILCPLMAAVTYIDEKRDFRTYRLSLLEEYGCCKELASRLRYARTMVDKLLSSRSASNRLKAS
WRN helicase inh – qHTS for Inhibitors of WRN Helicase; 360,000 compounds, 0.46% hits; WRN helicase unwinding, fluorescent forked duplex, kinetic; AID 651768, 2012; Potency, µM (series often up to 114 µM), for inactives: at the top dose activity change, negative = inhibition, most hits filed as inhibitors; Bifunctional 3'-5' exonuclease/ATP-dependent helicase WRN (Homo sapiens), Q14191; note: potency is the fitted concentration of half-maximal effect; % is set by controls: 0 for no effect and ±100 for the full control effect; nearly all actives have a fitted effect of over 55% in size
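Primary qHTS, 1536-well format. 20 nM WRN + compound, 15 min RT; start with 100 nM forked fluorophore/quencher duplex, 2 mM ATP (final); kinetic read ex 525/em 598 nm.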
PI5P4K alpha inh – qHTS for Inhibitors of phosphatidylinositol 5-phosphate 4-kinase (PI5P4K); PI5P4Kalpha enzyme, ADP-Glo luminescence, 60 min; stronger effect = lower value; max response, %; 330,000 compounds, 1.2% hits; active = max response of -50% or lower; inconclusive = between -30% and -50%; inactive = -30% or higher; note: value at the top dose of about 77 µM; % is set by controls: 0 for no effect and ±100 for the full control effect
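Luminescence from ADP-Glo served as readout of PI5P4Kalpha activity in a qHTS format. Reaction: enzyme, substrate, compound, ATP at 5 microM final, 60 min at RT.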
Active calls of the source: *; ? = inconclusive; . = not tested or not shown; ! = a repeat was not active; [ ] = dose if it differs, or a comment. The list is not random: actives were taken first. Their share in the collection is about 3.7%. Unless noted, calls come from the whole dose curve; as a rule, active = well fitted curve in the direction sought with a large enough effect; inconclusive = small, poorly fitted or top-dose-only effect, or another doubt; inactive = no such curve, though single readings can be large; an effect the other way counts as inactive or inconclusive.

SMILES | TCR act | FEN1 inh | VDR inhibitor | PLK1 PBD block | WRN helicase inh | PI5P4K alpha inh
Cn1c(=O)c2nc3ccc(NC(=O)C(F)(F)F)cc3nc2n(C)c1=O | . | 8% | -6% | . | . | .
O=c1[nH]/c(=C/c2ccc3c(c2)OCO3)c(=O)[nH]/c1=C/c1ccc2c(c1)OCO2 | . | -4% | . | . | . | .
C=C[C@H](CC(C)C)N(Cc1ccccc1)S(=O)(=O)N(Cc1ccccc1)[C@H](C=C)CC(C)C | . | 2% | . | . | . | .
CC1Cc2ccccc2N1C(=O)CSc1nnc(NC(=O)Cc2cccs2)s1 (centres undefined) | 7% | 0% | 9% | 30µM* | -25% | ?
Cc1ccc(C(=O)n2ncn(C)c2=S)cc1 | 5% | -19% | ? | 9.5µM* | 1% | -63*
O=C1CSC(c2ccc(Cl)cc2)N1C1CCCCC1 (centres undefined) | 5% | -5% | 24% | -9% | 4% | 1
CCOc1ccc(NC(=O)CC2C(=O)N(c3ccccc3)C(=O)N2C2CCCC2)cc1 (centres undefined) | . | -5% | 13% | . | . | .
CCC(c1ccc(O)c(O)c1)C(CC)c1ccc(O)c(O)c1 (centres undefined) | -3% | ? | 5% | ? | ? | -26
COc1ccccc1/C=C/c1cnccn1 | . | 6% | . | . | . | .
CCOC(=O)c1c(C)[nH]c(C(=O)CSc2nnc(-c3cccs3)n2Cc2ccccc2)c1C | 2% | 8% | -2% | 2% | 5% | .
Cc1occc(=O)c1OCc1c(F)cccc1Cl | -2% | 11% | -13% | 21µM* | 1% | -27
NC(=O)c1c(NC(=S)Nc2ccccc2)sc2c1CCCC2 | 11% | -4% | ? | 6.7µM* | -26% | ?
O=C(Nc1ccc(F)cc1F)c1ccc(-n2cccn2)nc1 | 0% | 13% | -27% | -2% | 4% | -7
CCCOC(=O)C1=C(C)CS[C@@H]2[C@H](NC(=O)COc3ccccc3)C(=O)N12 | . | -7% | . | . | . | .
CC(C(=O)O)C1CCC2C3CC=C4CC(O)CC[C@@]4(C)C3CC[C@]12C (some centres undefined) | . | . | 11% | . | . | .
CN(C)/C=C1\NC(=S)N(c2ccc(Cl)cc2)C1=O | 2% | 2% | 1% | 27µM* | ? | -26
CCCC(=O)c1cc(F)c(N2CCOCC2)cc1C | -5% | -16% | -6% | 24µM* | -5% | .
CCCCCCCCCCCCCCCC(N)=O | . | . | -1% | . | . | .
O=C1/C(=C\c2cccnc2)Sc2ccccc21 | -8%[46.1 µM] | 3% | ? | 24µM* | -25% | -17
CN(C)c1ccc(/C=C/c2c(Br)cnc3ccccc23)cc1 | . | -21% | . | . | . | .
COc1ccc(S(=O)(=O)NCCc2cn3ccsc3n2)cc1 | . | -13% | 0% | . | . | .
COCCNS(=O)(=O)c1ccc2c(c1)Cc1cc(S(=O)(=O)NCCOC)ccc1-2 | . | -1% | ? | 19µM* | 9% | -18
Fc1ccc(C2=CC(c3ccco3)n3ncnc3N2)cc1 (centres undefined) | -10%[46.1 µM] | 1% | -21% | -26% | -13% | 9
CCC12CN3CC(C)(CN(C1)C3c1c(C)n(C)c3ccccc13)C2=O (centres undefined) | . | -5% | 16% | . | . | .
CCNC1=C(Cl)C(=O)c2ccccc2C1=O | -2% | 13% | -9% | -4% | -15% | -11
SMILES | TCR act | FEN1 inh | VDR inhibitor | PLK1 PBD block | WRN helicase inh | PI5P4K alpha inh
Cn1c(=O)c(N)c2c3c(c(Br)ccc31)C(=O)c1ccccc1-2 | 3% | ? | -13% | 0.6µM* | -20% | 2
CCCCCCCCN1C(=O)[C@H](CC(=O)NCc2ccc(C)o2)C[C@@]2(C(=O)OC)CCCCC=C12 | . | . | . | -13% | -15% | -65*
Cc1ccc2c(C)nc(Nc3nc(CSc4nnc(C)s4)cc(=O)[nH]3)nc2c1 | 0% | ? | 5% | -5% | 14% | .
COC(=O)Cc1csc(NC(=O)CSc2nnc3ccccn23)n1 | 2% | 4% | ? | 17µM* | 2% | -28
CC(C)Sc1ccc(C(=O)Nc2ccc(F)cc2F)cn1 | 6% | 0% | -4% | 19µM* | 2%[57.1 µM] | -18
S=c1[nH]c2cc3ccccc3cc2[nH]1 | -26% | 1% | -8% | 30µM* | -5% | -4
CCC(Sc1ccc2nnc(-c3cccnc3)n2n1)C(=O)O (centres undefined) | 1% | -18% | -15% | -14% | -6% | -58*
O=C(O)Cc1c[nH]c2ccc(O)cc12 | 0% | 15% | 50µM*! | 5% | 8% | 3
O=C(c1coc(=O)c(Br)c1)N1CCC(C(O)(c2ccccc2)c2ccccc2)CC1 | 0% | 0% | -20% | 3% | -21% | -22
O=C(Nc1ccc2nc(SCC(=O)N3CCCC3)sc2c1)c1ccccc1F | . | -6% | 0% | . | . | .
COc1ccc2[nH]c(-c3ccc(F)cc3F)cc(=O)c2c1 | . | . | 0% | . | . | .
Cn1cc(Cl)c(C(=O)NNC(=S)NCc2ccco2)n1 | -2% | 2% | ? | 27µM* | -4% | -9
CCN(CC)c1ccc(C(=O)OCC(=O)NC2CCCCC2C)cc1 (centres undefined) | 3% | 8% | -13% | 30µM* | 1% | -8
COc1cccc(-c2ccc3ncnc(NC4CC4)c3c2)c1 | . | . | -6% | . | . | .
CCNc1nc(NCC)n2c(SCC(=O)Nc3ccc(F)cc3)nnc2n1 | 4% | 0% | -8% | -13% | ? | -11
COc1ccc(C(=O)C[n+]2cc(Br)cc3ccccc32)cc1 | . | -3% | . | . | . | .
COC(=O)c1ccc(Cn2c(O)c(N=NC(N)=S)c3ccccc32)o1 | 4% | -13% | -26% | -14% | -4%[11.6 µM] | -57*
COC(=O)c1ccc(C(=O)Nc2ccc(C(C)C)cc2N)cc1 | 2% | 0% | -7% | 30µM* | -3% | -7
Cc1oc2c(C)c3oc(=O)c(CCC(=O)O)c(C)c3cc2c1-c1ccccc1 | -2% | -3% | ? | 27µM* | -11% | 0
CCN1CCc2nc3sc(C(=O)c4ccccc4)c(N)c3cc2C1 | . | -15% | 10% | . | . | .
Cc1ccc(-c2csc3ncn(CC(=O)N4CCOCC4)c(=O)c23)cc1C | -2% | 1% | -1% | 30µM* | 10% | 4
Cc1ccc(N/N=C/c2c(C)c(C#N)c(=O)n(C)c2O)cc1C | 6% | ? | ? | 24µM* | ? | -54*
COc1cc(C2Nc3ccccc3C(=O)N2NS(C)(=O)=O)c([N+](=O)[O-])cc1OC (centres undefined) | 0% | 2% | ? | -9% | -1% | -6
